Activity calls are given as the source filed them.
What was measured:
[1] = system: Plasmodium falciparum Sir2 (PF13_0152, Sir2A); experiment: Plasmodium falciparum Sir2A binding compounds – biochemical, small-molecule microarray, 635 nm fluorescence, primary screen (AID 1098); details: fluorescence 635 nm, higher = more signal;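 further: score merges spot fluorescence intensity with its signal-to-noise ratio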
[2] = probe aDKK1 binding to arrayed compounds – biochemical, biotinylated probe, 635/667 nm fluorescence, primary screen (AID 1099); details: small-molecule microarray, higher = more signal;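 further: score merges 667nm spot fluorescence with signal to noise across triplicate slides; reference of the scale not given here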
[3] = probe aCHRDL2 binding to arrayed compounds – biochemical, biotinylated probe, 635/667 nm fluorescence, primary screen (AID 1100); details: small-molecule microarray, higher = more signal
[4] = change in splice reporter luminescence, either direction, cell-based, HEK293, spliceosome inhibition project, primary screen (AID 1101); details: HEK293 splicing luciferase reporter, 24 h, higher = more signal, called active from +8 up or from −8 down;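 further: HEK293 cells carrying a splicing-competent luciferase reporter gene; test concentration not given here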
[5] = biological target: Fibroblast growth factor 10 (Homo sapiens) (UniProt O15520); experiment: compounds binding fibroblast growth factor 10 – biochemical, small-molecule microarray, 635 nm fluorescence, primary screen (AID 1102); details: FGF10 binding, fluorescence 635 nm, higher = more signal
Chain of Fibroblast growth factor 10 (Homo sapiens) (O15520 whole entry, looked up): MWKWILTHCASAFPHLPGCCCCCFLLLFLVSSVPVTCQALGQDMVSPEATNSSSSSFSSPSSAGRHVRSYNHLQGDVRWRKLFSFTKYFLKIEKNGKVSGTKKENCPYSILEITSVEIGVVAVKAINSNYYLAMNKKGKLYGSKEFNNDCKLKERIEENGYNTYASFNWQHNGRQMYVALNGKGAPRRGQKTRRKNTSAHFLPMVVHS

[6] = system: glycogen synthase kinase-3 (GSK3A per assay name; protocol says GSK3B); experiment: compounds binding glycogen synthase kinase-3 – biochemical, small-molecule microarray, 635 nm fluorescence, GSK3A, primary screen (AID 1103); details: fluorescence 635 nm, higher = more signal; further: the record names both GSK3A and GSK3B
[7] = biological target: Epidermal growth factor receptor (Homo sapiens) (UniProt P00533); experiment: compounds binding epidermal growth factor receptor – biochemical, small-molecule microarray, 635 nm fluorescence, primary screen (AID 1104); details: EGFR binding, higher = more signal;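 further: score merges 667 nm emission intensity with spot signal to noise over triplicate slides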
Chain of Epidermal growth factor receptor (Homo sapiens) (P00533 whole entry, looked up): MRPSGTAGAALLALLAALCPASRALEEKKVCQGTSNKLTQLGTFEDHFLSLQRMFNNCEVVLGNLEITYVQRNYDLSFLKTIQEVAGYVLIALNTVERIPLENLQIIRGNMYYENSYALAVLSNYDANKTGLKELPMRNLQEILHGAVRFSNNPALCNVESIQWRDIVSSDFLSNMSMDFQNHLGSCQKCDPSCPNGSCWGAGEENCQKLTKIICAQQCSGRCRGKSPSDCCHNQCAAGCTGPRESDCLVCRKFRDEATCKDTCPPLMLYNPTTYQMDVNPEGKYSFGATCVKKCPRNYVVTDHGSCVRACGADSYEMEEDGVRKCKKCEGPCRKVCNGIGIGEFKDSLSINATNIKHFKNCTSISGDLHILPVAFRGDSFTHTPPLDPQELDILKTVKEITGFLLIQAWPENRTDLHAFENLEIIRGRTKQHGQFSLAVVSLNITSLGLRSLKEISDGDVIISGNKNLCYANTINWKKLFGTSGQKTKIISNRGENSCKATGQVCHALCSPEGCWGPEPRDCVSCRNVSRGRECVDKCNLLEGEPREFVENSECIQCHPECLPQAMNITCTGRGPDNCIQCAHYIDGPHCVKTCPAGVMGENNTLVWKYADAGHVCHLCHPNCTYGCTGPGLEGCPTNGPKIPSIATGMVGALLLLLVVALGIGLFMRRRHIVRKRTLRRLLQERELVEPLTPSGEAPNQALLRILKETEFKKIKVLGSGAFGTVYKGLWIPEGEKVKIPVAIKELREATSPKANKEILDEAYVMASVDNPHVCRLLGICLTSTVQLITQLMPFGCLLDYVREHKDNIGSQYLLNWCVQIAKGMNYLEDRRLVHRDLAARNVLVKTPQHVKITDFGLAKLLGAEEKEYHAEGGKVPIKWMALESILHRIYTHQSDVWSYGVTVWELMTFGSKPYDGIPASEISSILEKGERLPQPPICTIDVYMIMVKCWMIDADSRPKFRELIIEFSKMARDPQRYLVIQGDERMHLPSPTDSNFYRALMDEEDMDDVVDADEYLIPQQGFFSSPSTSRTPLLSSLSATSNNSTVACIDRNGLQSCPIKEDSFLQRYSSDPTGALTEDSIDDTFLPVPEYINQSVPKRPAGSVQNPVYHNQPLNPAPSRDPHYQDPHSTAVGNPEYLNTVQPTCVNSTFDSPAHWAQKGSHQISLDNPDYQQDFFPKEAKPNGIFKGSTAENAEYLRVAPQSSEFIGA

[8] = biological target: Follistatin-related protein 3 (Homo sapiens) (UniProt O95633); experiment: compounds binding follistatin-related protein 3 – biochemical, small-molecule microarray, 635 nm fluorescence, primary screen (AID 1105); details: FSTL3 binding, higher = more signal;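 further: score merges emission near 667 nm and signal to noise per printed spot across three slides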
Chain of Follistatin-related protein 3 (Homo sapiens) (O95633 whole entry, looked up): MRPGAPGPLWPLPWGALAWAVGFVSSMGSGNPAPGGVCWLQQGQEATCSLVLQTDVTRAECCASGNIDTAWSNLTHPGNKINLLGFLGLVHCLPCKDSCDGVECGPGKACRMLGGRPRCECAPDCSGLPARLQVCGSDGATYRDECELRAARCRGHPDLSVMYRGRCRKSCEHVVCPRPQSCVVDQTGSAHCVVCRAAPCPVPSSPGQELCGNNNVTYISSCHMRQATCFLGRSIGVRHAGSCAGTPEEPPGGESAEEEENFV

[9] = biological target: Dickkopf-related protein 1 (Homo sapiens) (UniProt O94907); experiment: small molecules binding DKK1 protein – biochemical, small-molecule microarray, 635 nm fluorescence scan, primary screen (AID 1106); details: higher = more signal;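 further: score merges emission near 667 nm with signal to noise over three replicate slides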
Chain of Dickkopf-related protein 1 (Homo sapiens) (O94907 whole entry, looked up): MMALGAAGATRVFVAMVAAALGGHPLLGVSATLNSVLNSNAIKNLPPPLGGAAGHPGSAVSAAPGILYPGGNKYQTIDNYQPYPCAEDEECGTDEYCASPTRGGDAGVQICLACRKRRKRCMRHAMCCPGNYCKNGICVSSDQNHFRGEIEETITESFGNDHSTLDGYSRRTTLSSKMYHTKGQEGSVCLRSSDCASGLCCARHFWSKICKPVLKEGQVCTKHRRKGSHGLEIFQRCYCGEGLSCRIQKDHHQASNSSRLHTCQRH

[10] = system: Inhibin beta A chain (activin A); experiment: small molecules binding activin A – biochemical, small-molecule microarray, 635 nm fluorescence scan, primary screen (AID 1107); details: INHBA, higher = more signal;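 further: mouse activin A protein probed at 4.33 µg/mL on printed slides; score merges bound-protein fluorescence near 667 nm with spot signal-to-noise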

Structure (SMILES)	composite z-score [1]	composite z-score [2]	composite z-score [3]	z-score [4]	composite z-score [5]	composite z-score [6]	composite z-score [7]	composite z-score [8]	composite z-score [9]	composite z-score [10]
[N-]=[N+]=NCc1ccccc1[C@@H]1OC(c2ccc(OCCCO)cc2)=N[C@]1(Cc1ccccc1N=[N+]=[N-])C(=O)NCc1ccccc1	0.919	0.0108	0.316	-0.856 (inactive)	0.691	1.25	0.351	0.667	0.0688	1.28
COc1ccc(C#Cc2ccc3c(c2)[C@]2(C(=O)N3)[C@H](c3ccc(O)cc3)N3[C@H](c4ccccc4)[C@H](c4ccccc4)OC(=O)[C@H]3[C@@H]2C(=O)NC[C@H](O)c2ccccc2)cc1	1.14	0.155	0.397	-1.02 (inactive)	0.94	0.755	0.206	0.801	0.233	0.282
CCC[C@@H]1C=C(C(=O)O)[C@H](c2ccc(C)cc2)N1S(=O)(=O)c1ccc(C)cc1	0.706	0.36	0.817	1.04 (inactive)	0.74	0.415	-0.278	0.192	-0.435	0.71
C=CCC(OC(C)=O)[C@@H]1[C@@H](N(Cc2ccc(-c3ccccc3)cc2)C(=O)Cc2ccc(F)cc2)c2cc(OCCCO)ccc2N1C(=O)c1ccc2ccccc2n1 (stereo not given in full)	0.295	0.0021	0.531	-0.457 (inactive)	0.0915	-0.226	-0.294	-0.112	-0.221	1.27
CC(=O)NCCCC[C@@H]1NC(=O)[C@@H]2C[C@H](C(=O)NCCCCN(C)C)[C@H](c3ccc(O)cc3)N2C1=O	-0.165	-0.161	0.704	-1.12 (inactive)	-0.117	0.0247	-0.588	-0.723	0.295	-0.727
O=C1O[C@@H](c2ccccc2)[C@@H](c2ccccc2)N2[C@@H](c3ccc(O)cc3)[C@]3(C(=O)Nc4ccc(C#CC5(O)CCCCCC5)cc43)[C@@H](C(=O)N3CCCCCCC3)[C@H]12	1.99	2.61	1.26	-0.612 (inactive)	1.51	1.38	1.83	1.53	2.49	1.86
Cc1ccc(S[C@]2(C(=O)NC3CC3)CC(=O)N(C3CCCCC3)[C@@H]2c2ccc(CO)cc2I)cc1	1.19	0.198	0.259	-0.575 (inactive)	0.796	0.52	0.396	1.18	0.0553	0.0315
O=C1O[C@H](c2ccccc2)[C@H](c2ccccc2)N2[C@H]1[C@@H](C(=O)O)[C@]1(C(=O)Nc3ccc(C#CC4=CCCCC4)cc31)[C@H]2c1ccc(OCCO)cc1	1.43	-0.211	-0.701	-0.248 (inactive)	1.25	1.28	0.58	1.42	0.765	0.302
O=C/C=C/c1ccc(Cl)cc1	-0.34	-0.235	0.0073	-1.05 (inactive)	-0.513	-0.966	-0.301	0.0697	0.0956	0.934
COc1ccc(C(O)C2C=CC3C(=O)N(C)C(=O)C3N2Nc2ccccc2)cc1OCc1ccccc1 (stereo not given)	1.1	0.679	0.85	0.89 (inactive)	0.868	0.841	0.165	0.814	-0.0523	0.152
[N-]=[N+]=NCc1ccccc1C[C@]1(C(=O)O)N=C(c2ccc(OCCCO)cc2)O[C@H]1c1ccccc1	1.44	0.181	1.06	0.624 (inactive)	-0.2	0.102	-1	-0.627	-0.94	0.884
CCOC(=O)C[C@H]1[C@H](OC(=O)Cc2ccc3c(c2)OCO3)[C@@H](NC(=O)C2CCCCC2)c2cc(OCCCO)ccc2N1C(=O)Cc1ccc(OC)cc1	0.17	-0.244	-0.214	-1.6 (inactive)	0.919	0.646	0.252	0.297	0.316	0.561
CC(C)=CCCC(C)=CC(O)C1C=CC2C(=O)N(c3ccccc3)C(=O)C2N1Nc1ccccc1 (stereo not given)	1.36	1.21	0.997	1.18 (inactive)	1.05	0.978	0.251	1.38	0.113	1.06
COc1ccc([Si](C)(C)[C@@H]2[C@@H](CC(=O)N3CCC[C@H]3CO)O[C@]3(C(=O)N(C)c4c(Br)cc(C)cc43)[C@H]2C)cc1	0.717	0.0781	0.0013	-0.778 (inactive)	0.801	0.889	0.35	1.42	1.1	0.809
COCC(=C=CC[C@H](O)c1ccc(OCCO)cc1)C[C@H](O)c1cc(Cl)cc(Cl)c1O	0.654	-0.268	-0.0229	-2.51 (inactive)	1.55	0.26	0.0404	1.11	-0.043	0.598
O=C1OCC=C[C@H]2OC34C=CCN(c5ccc(Cl)cc5)C(=O)[C@H]3N(CCCCCCO)C(=O)[C@@H]4[C@@H]12 (stereo not given in full)	2.08	0.0526	0.731	-0.313 (inactive)	-1.17	-0.799	-1.78	-1.58	-1.22	-0.087
Cc1ccccc1C(O)C1C=CC2C(=O)N(C)C(=O)C2N1Nc1ccccc1 (stereo not given)	1.06	0.973	1.07	0.0737 (inactive)	0.2	0.63	-0.0369	0.304	0.0139	1.16
Cc1ccccc1C(O)C1C=CC2C(=O)N(C)C(=O)C2N1N1CCCCC1 (stereo not given)	1.29	0.837	0.906	1.28 (inactive)	0.975	1.04	0.628	0.621	0.215	1.28
CC(C)C(=C=CC[C@H](O)c1cccc(OCCO)c1)C[C@H](O)COCc1ccccc1	0.845	-0.27	-0.154	0.102 (inactive)	0.876	-0.376	-0.379	-0.0234	0.116	0.405
NC(=O)NCC#Cc1ccc2c(c1)[C@]1(C(=O)N2)[C@H](C(=O)NC[C@H](O)c2ccccc2)[C@H]2C(=O)O[C@H](c3ccccc3)[C@H](c3ccccc3)N2[C@@H]1c1ccc(O)cc1	1.23	0.0166	-0.249	0.37 (inactive)	0.893	0.664	0.575	0.553	0.314	1.72
O=C1OCC=C[C@H]2OC34C=CCN(c5ccc6ccccc6c5)C(=O)[C@H]3N(CCCO)C(=O)[C@@H]4[C@@H]12 (stereo not given in full)	1.17	0.0114	0.899	-1.72 (inactive)	-0.709	-1.34	-1.15	-0.699	-1.06	0.374
COC(=O)C1=CC(CCCO)=CC(C2CC2)N(Cc2sc3ccccc3c2Cl)C=C1C(=O)OC (stereo not given)	1.17	0.589	0.724	-0.8 (inactive)	1.02	0.902	0.0108	0.766	-0.0017	1.06
